42 sequences from publication PMC7819943, “Rice protein-binding microarrays: a tool to detect cis-acting elements near promoter regions in rice” can be followed below.

In all, about 39,000 sequences were measured (“fluorescence intensity (a.u.)”: median about 4,300, highest 2% from about 39,000 on). This is one part of a sample in which the highest values are shown more often than they occur.

The target in this experiment is T1, OsSMF1 (Oryza sativa, UniProt Q6ZLB0 1-436).
T1 sequence: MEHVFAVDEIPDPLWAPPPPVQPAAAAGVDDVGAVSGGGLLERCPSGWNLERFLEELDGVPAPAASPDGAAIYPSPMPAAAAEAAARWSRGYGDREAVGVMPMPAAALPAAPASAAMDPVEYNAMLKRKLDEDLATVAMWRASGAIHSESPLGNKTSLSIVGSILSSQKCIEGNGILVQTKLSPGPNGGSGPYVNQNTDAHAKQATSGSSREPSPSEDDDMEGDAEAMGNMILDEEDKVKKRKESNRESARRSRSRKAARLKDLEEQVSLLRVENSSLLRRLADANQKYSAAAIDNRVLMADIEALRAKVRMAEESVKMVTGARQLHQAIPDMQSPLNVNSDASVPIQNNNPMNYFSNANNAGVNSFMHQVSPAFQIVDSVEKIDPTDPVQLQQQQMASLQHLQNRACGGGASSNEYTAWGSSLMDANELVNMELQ
Kind of experiment: protein-binding microarray (RPBM); PBS, 2% BSA, 51.3 ng/ul salmon testes DNA, 50 uM zinc acetate, 200 nM TF, 25 C, 1 h; high values mean tight binding. Particulars: protein: recombinant; tags: N-terminal polyhistidine and DsRed monomer fusion (pET32a); chain copies: 2; label: CyDye5-dUTP incorporated in the synthesized complementary strand; 3' TTTTT single-stranded linker to array surface; dsDNA, one strand shown. Summed up: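 Polyhistidine-tagged DsRed fusions of transcription factors, joined at the N-terminus, were expressed in E. coli BL21-CodonPlus and isolated on Ni–NTA. They were incubated at 200 nM for 1 h at 25 °C on a custom Agilent array, double-stranded and BSA-blocked, in PBS with 2% BSA, salmon testes DNA and 50 µM zinc acetate. The binding signal is per-feature fluorescence intensity (arbitrary units) read on an Axon 4000B scanner after washing.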
With “TTAACTCGGTCTTCATCCTGTGTGACGCCTACGATACAACCGGAGTCACCTAGTGCAG”, the binding signal is 4380 fluorescence intensity (a.u.).
As for “CAAACGGGACGAATTCCTAACCCTCGTCATCCGTCCCTTCCGGAGTCACCTAGTGCAG”, the binding signal was 4710 fluorescence intensity (a.u.).
As for “CCGACGAGGACGAGGCGGCGTGGTCGAAGCCGGCGGTCGGCGGAGTCACCTAGTGCAG”, the binding signal was 42500 fluorescence intensity (a.u.).
In the case of “AAAATGTGAATCTTTTGTATAGCCAGCTTCTTCTAAAACACGGAGTCACCTAGTGCAG” it was 24900 fluorescence intensity (a.u.).
In the case of “CATTTTCCAGGCCAAGCCAGCTCACATCACCAGAGCAACACGGAGTCACCTAGTGCAG” it was 3720 fluorescence intensity (a.u.); in that of “ACCTTCTAGACAAGGGTATGATGACATGTACCGATCCCAACGGAGTCACCTAGTGCAG”, 6680 fluorescence intensity (a.u.).
“AGATAATCCATAATAATAATTAGCTTAATAATCTAAATCACGGAGTCACCTAGTGCAG”: the binding signal was 27300 fluorescence intensity (a.u.).
In the case of “AAAGCGTTCCGCGGCGCCGCCGTGGCGTCCGGCGTCCGGCCGGAGTCACCTAGTGCAG” it was 3900 fluorescence intensity (a.u.).
For the sequence “GACACATGAGGGCCCACATGTCATACATTGTGAATGACACCGGAGTCACCTAGTGCAG”, the binding signal was 3900 fluorescence intensity (a.u.).
On to “TTTTCCGGATCGAATTGCCACGTAAGCGCCACGTCAATGACGGAGTCACCTAGTGCAG”, for which the binding signal was 48300 fluorescence intensity (a.u.).
In the case of “CAAGTGATAATCTATACCTAGTTGATGATGCCAATATCATCGGAGTCACCTAGTGCAG” it was 4340 fluorescence intensity (a.u.); in that of “CGACTACGAGACGCGAGGTTGAAGACAAGTAAGTACTCCTCGGAGTCACCTAGTGCAG”, 65500 fluorescence intensity (a.u.); in that of “TGAATGCACGTACTGGTGATGAATCTCTGATGGATGGAAGCGGAGTCACCTAGTGCAG”, 3210 fluorescence intensity (a.u.).
As for “TGTGACACATGTTACACATAATTATTATGTGAGTGGTAAACGGAGTCACCTAGTGCAG”, the binding signal was 4020 fluorescence intensity (a.u.).
In the case of “ACCTCTTGCTGCTGCTCATTCTGATGTCATTCAAAGAGATCGGAGTCACCTAGTGCAG”, the binding signal was 4480 fluorescence intensity (a.u.).
For the sequence “GATTCAAGGTTGAGAGGACCTAAGATGTCCAATGATGTGTCGGAGTCACCTAGTGCAG”, the binding signal is 3470 fluorescence intensity (a.u.).
For “AAGTCTGCAGTTGCACTGGGAGTTGACAAAGAAGATGACGCGGAGTCACCTAGTGCAG”, the binding signal was 3550 fluorescence intensity (a.u.).
In the case of “GCCTTTCTCTCCACCGCGATTTCTATATATAAAACGCCCCCGGAGTCACCTAGTGCAG” it was 9620 fluorescence intensity (a.u.).
Turning to “AGTTGATAGGAGTAGCTTGAAGAAGCAGAGACAGCTAGATCGGAGTCACCTAGTGCAG”, the binding signal was 37600 fluorescence intensity (a.u.).
As for “GTTTTGGCTGACGTGGCGCCTACGTGGTTTGTTTGACCTACGGAGTCACCTAGTGCAG”, the figure is 37300 fluorescence intensity (a.u.); as for “AAGCTGTTTCACAAGGCAGTTTTGCATACGTGGCGGGCTGCGGAGTCACCTAGTGCAG”, 21500 fluorescence intensity (a.u.); as for “ACACTAGTAACAAAACTTGGCAATTTGGCATTTGGCATTTCGGAGTCACCTAGTGCAG”, 3300 fluorescence intensity (a.u.).
In the case of “TATGTACCTTTTCCACAGAACCCTCTACTGTGCCAGGTCACGGAGTCACCTAGTGCAG” it was 15600 fluorescence intensity (a.u.); in that of “GGCGGAGACGCGGGCGTGGCTCGGCGGCCTGCTAGTGTGACGGAGTCACCTAGTGCAG”, 3340 fluorescence intensity (a.u.); in that of “ACTTATGATATGAAACGGAGAGAGTAGTAGATAAGATTTTCGGAGTCACCTAGTGCAG”, 28400 fluorescence intensity (a.u.).
For the sequence “GGGCTCCCAGTATAGCTTAGGTTGATTTAATTATGGTTAACGGAGTCACCTAGTGCAG”, the binding signal is 49500 fluorescence intensity (a.u.).
As for “ATAGGAAGGGAAGCAACGGAGGAGGAGATCGGCTGGTGGTCGGAGTCACCTAGTGCAG”, the figure is 7740 fluorescence intensity (a.u.); as for “ATAAATACCGCGATAACCTCCTTAAATTCAAATAAATTTACGGAGTCACCTAGTGCAG”, 54800 fluorescence intensity (a.u.).
“AAAATGTCATGTAACTACGCCATTGGACCATAAATATTTTCGGAGTCACCTAGTGCAG”: the binding signal was 13600 fluorescence intensity (a.u.).
“CCACGCGTCGTCGACGTACTGCGCGATGACGGCGGACTCGCGGAGTCACCTAGTGCAG”: the binding signal is 4700 fluorescence intensity (a.u.).
As for “GCACATCTTCCTTAATTGCCAAAAGAGTAAATTTCACGAACGGAGTCACCTAGTGCAG”, the figure is 43300 fluorescence intensity (a.u.); as for “CTGCTCCTAGTCACACTTGACAGTTCAGCTTCAGCTCCTCCGGAGTCACCTAGTGCAG”, 6360 fluorescence intensity (a.u.).
As for “TTAATACAAATCCGTTGCATCACACGAGTCATATGCTAGTCGGAGTCACCTAGTGCAG”, the binding signal was 5010 fluorescence intensity (a.u.).
As for “CCCACGTGGGTCCCACGCTGACTCAGCCGCCACGTAGATCCGGAGTCACCTAGTGCAG”, the figure is 25400 fluorescence intensity (a.u.); as for “TTAAGGTGTGTTTAGTTCCACGTCAAAATTAGAAGTTTGACGGAGTCACCTAGTGCAG”, 7090 fluorescence intensity (a.u.); as for “CGAGTTTAGAATCCACACCATGATTACATGTAAACAACGTCGGAGTCACCTAGTGCAG”, 44700 fluorescence intensity (a.u.).
As for “CGGGAGAGAAGCCCACGTCACTCCCATAAATGGATGTGGACGGAGTCACCTAGTGCAG”, the figure is 9320 fluorescence intensity (a.u.).
On to “CGTCCAAATATTATTTCCTGCGCGTGGTTTACAAAAGAGGCGGAGTCACCTAGTGCAG”, for which the binding signal is 47300 fluorescence intensity (a.u.).
For the sequence “CTCGGGGTTAAGCAGAGGTTATCGTCCCCGCCGCAGGTTACGGAGTCACCTAGTGCAG”, the binding signal is 4020 fluorescence intensity (a.u.).
Take “GAGAGGACGAAGGGAAAGAGAGAGATGGTGATGACGTGGCCGGAGTCACCTAGTGCAG”: the binding signal is 31600 fluorescence intensity (a.u.).
As for “ACGATATGACGGAAAAGTTGGAAGTTTGTGTGTAGAAAAGCGGAGTCACCTAGTGCAG”, the figure is 3140 fluorescence intensity (a.u.); as for “GTTATATCTCACGTGTCAAAATTCCTATGATTTTCAGTAACGGAGTCACCTAGTGCAG”, 4700 fluorescence intensity (a.u.).
